UBC13 polyUb = inhibitors of human UBC13 polyubiquitin chain formation; P61088; TR-FRET; inhibition, % at 20 µM; hit rate 0.47% among 330,000; AID 485273; in the data active = inhibition above about 45%, passing the limit was not always enough
Target sequence (P61088 whole entry, looked up): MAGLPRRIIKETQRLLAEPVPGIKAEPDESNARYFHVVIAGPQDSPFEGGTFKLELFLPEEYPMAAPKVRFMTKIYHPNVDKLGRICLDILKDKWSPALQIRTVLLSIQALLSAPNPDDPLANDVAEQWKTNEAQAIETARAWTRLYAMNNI
beta cell repl = inducers of beta-cell replication in MIN6 cells | hit rate 0.29% among 330,000 | MIN6 cells proliferation, ATPlite luminescence, 48 h; cells starved in 0.2% serum; 100% = growth in 10% serum | proliferation, % at 10 µM | AID 2380;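 active = compounds whose signal lies at least 3.5 SD above the mean of all wells on their plate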
RAD54 branch = inhibitors of human RAD54 branch migration. hit rate 0.14% among 360,000. inhibition, % at 10.4 µM. RAD54 Holliday junction branch migration, FAM/BHQ fluorescence. AID 602329. Q92698;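 active = mean normalized replicate activity at least 40 and at least half of replicates scoring 40 or more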;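 note: inhibitors cause a drop in the FAM fluorescence signal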
PREPL inhibitor = inhibits the human prolyl oligopeptidase-like enzyme | hit rate 0.68% among 320,000 | Q4J6C6 | AID 2751 | inhibition, % at 5.96 µM | recombinant PREPL, fluorescence polarization activity-based probe; in the data active = inhibition above about 43%
FID counter = fluorescent intercalator displacement, NS3 helicase counter-screen. DNA fluorescent intercalator displacement, fluorescence. hit rate 0.17% among 290,000. inhibition, % at 7.9 µM. AID 1845; in the data active = inhibition above about 37%;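 note: higher means more ethidium bromide displaced from hairpin DNA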
RAD52 anneal inh = blocks human RAD52 DNA annealing; P43351; recombinant RAD52 DNA annealing, FRET fluorescence; inhibition, % at 18.7 µM; hit rate 0.46% among 360,000;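 active = every replicate showing at least 50% inhibition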
Target sequence (P43351 whole entry, looked up): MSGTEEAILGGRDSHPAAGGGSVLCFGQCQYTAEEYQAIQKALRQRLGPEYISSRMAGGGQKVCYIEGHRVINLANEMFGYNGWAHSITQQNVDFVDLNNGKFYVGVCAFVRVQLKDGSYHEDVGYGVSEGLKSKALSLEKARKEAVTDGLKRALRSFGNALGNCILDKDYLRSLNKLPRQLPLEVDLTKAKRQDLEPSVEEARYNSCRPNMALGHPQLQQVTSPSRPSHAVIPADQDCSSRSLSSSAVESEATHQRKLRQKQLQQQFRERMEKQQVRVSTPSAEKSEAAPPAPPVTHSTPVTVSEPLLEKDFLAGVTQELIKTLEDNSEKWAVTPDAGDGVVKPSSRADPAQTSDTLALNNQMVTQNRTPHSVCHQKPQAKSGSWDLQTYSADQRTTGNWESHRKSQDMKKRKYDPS
Each line names hits and unclear results; the compound was inactive in the other large screens. Most compounds without a hit are left out; they make up all but 1.3% or so of the library.

Cc1noc(C)c1NC(=O)Nc1ccc2c(c1)C(=O)N([C@H](C)CO)C[C@H](C)[C@H](CN(C)Cc1ccc3c(c1)OCO3)O2	none (no result: UBC13 polyUb, beta cell repl, PREPL inhibitor, FID counter)
CCCN1CCC2(CC1)CN(Cc1ccc3c(c1)OCO3)[C@H](CO)c1[nH]c3cc(OC)ccc3c12	RAD52 anneal inh 86.9 (no result: UBC13 polyUb, beta cell repl, RAD54 branch, PREPL inhibitor, FID counter)
CN1CCCCN2[C@H](CO)[C@H](c3ccc(C#Cc4ccccc4F)cc3)[C@H]2C1	RAD52 anneal inh 69.1 (no result: UBC13 polyUb, beta cell repl, PREPL inhibitor, FID counter)
COc1ccc(NC(=O)NC[C@H]2CC[C@H]3[C@H](CN3Cc3ccccc3C(=O)O)O2)cc1	RAD52 anneal inh 54.4 (no result: UBC13 polyUb, beta cell repl, RAD54 branch, PREPL inhibitor, FID counter)
COc1ccccc1NC(=O)COc1ccc(C(=O)NCC2CCCO2)cc1OC (stereo not given)	none (no result: FID counter)
COc1ccc(C(=O)O/N=C(/c2ccccc2)c2ccncc2)cc1	PREPL inhibitor 87.5 (no result: RAD54 branch)
N#Cc1c(NC(=S)NC(=O)c2ccccc2)sc2c1CCN(CCc1ccccc1)C2	PREPL inhibitor 65 (no result: RAD54 branch, RAD52 anneal inh)
COc1cccc(CN2C[C@@H]3N[C@H](C2)C3c2ccc(-c3cccc(C#N)c3)cc2)c1 (stereo not given in full)	RAD52 anneal inh 55.1 (no result: UBC13 polyUb, beta cell repl, RAD54 branch, PREPL inhibitor, FID counter)
O=C(C[C@@H]1CC[C@@H]2[C@H](COC[C@H](O)CN2S(=O)(=O)c2ccccc2)O1)NCc1ccc(-c2ccccc2)cc1	none (no result: UBC13 polyUb, beta cell repl, PREPL inhibitor, FID counter)
O=c1[nH]c(=S)[nH]c2c1C(c1ccc(Br)cc1)c1c([nH]c(=S)[nH]c1=O)O2	RAD54 branch 55.6 (no result: UBC13 polyUb, beta cell repl)
CC(C)c1ccc2[nH]c(O)c(N=NC(=O)c3cccc(S(=O)(=O)Nc4ccccc4Cl)c3)c2c1	none (no result: RAD54 branch)
CC(C)C#Cc1ccc2c(c1)O[C@H](CN(C)Cc1cccnc1)[C@@H](C)CN([C@@H](C)CO)S2(=O)=O	none (no result: UBC13 polyUb, beta cell repl, PREPL inhibitor, FID counter)
COc1ccc(CN(C)C[C@H]2OCCCC[C@H](C)Oc3ccc(NC(=O)Nc4ccc(C(F)(F)F)cc4)cc3C(=O)N([C@H](C)CO)C[C@@H]2C)cc1	RAD52 anneal inh 52.9 (no result: UBC13 polyUb, beta cell repl, PREPL inhibitor, FID counter)
Cc1ccc(C)c(S(=O)(=O)N2CCNCC2)c1	none (no result: RAD54 branch)
Cc1ccc(N=Cc2sc(O)c3ccccc23)c(C)c1	none (no result: RAD54 branch, RAD52 anneal inh)
C[C@H](NC(=O)C[C@H]1CC[C@@H](NC(=O)CN2CCOCC2)[C@@H](CO)O1)c1ccccc1	none (no result: UBC13 polyUb, beta cell repl, PREPL inhibitor, FID counter)
C[C@H](CO)N1C[C@H](C)[C@@H](CN(C)Cc2ccc(Cl)c(Cl)c2)Oc2ccc(NC(=O)Nc3cccc4ccccc34)cc2CC1=O	RAD52 anneal inh 54 (no result: UBC13 polyUb, beta cell repl, PREPL inhibitor, FID counter)
C[C@H]1CN([C@@H](C)CO)C(=O)c2cc(NC(=O)CCCCCC(=O)Nc3ccccc3N)ccc2O[C@H]1CN(C)S(=O)(=O)c1ccccc1	none (no result: UBC13 polyUb, beta cell repl, RAD54 branch, PREPL inhibitor, FID counter)
CCOc1cc(C(c2c(C)[nH][nH]c2=O)c2c(C)[nH][nH]c2=O)ccc1OC(=O)c1cccc([N+](=O)[O-])c1	PREPL inhibitor 86.2 (no result: RAD52 anneal inh)
CCOC(=O)c1sc2nc(CC(=O)OC)nc(N3CCN(c4ccc(OC)cc4)CC3)c2c1C	PREPL inhibitor 48.1 (no result: RAD52 anneal inh)
O=C(Nc1ccc(C(F)(F)F)cc1)N1C[C@@H]2N[C@H](C1)C2c1ccc(-c2cccc(F)c2)cc1 (stereo not given in full)	RAD52 anneal inh 62.1 (no result: UBC13 polyUb, beta cell repl, RAD54 branch, PREPL inhibitor, FID counter)
COc1ccc2c3c([nH]c2c1)[C@@H](CO)N(Cc1nccs1)CC31CCN(Cc2cncnc2)CC1	RAD52 anneal inh 50.4 (no result: UBC13 polyUb, beta cell repl, RAD54 branch, PREPL inhibitor, FID counter)
O=C(Nc1ccc(C2=NCCN2)cc1)c1ccc(Cl)c(C(=O)Nc2ccc(C3=NCCN3)cc2)c1	UBC13 polyUb 106, FID counter 49 (no result: RAD54 branch, RAD52 anneal inh)
CS(=O)(=O)Nc1ccc2c(c1)[C@@H]1C[C@H](CC(=O)NCc3ccccc3)O[C@@H](CO)[C@@H]1O2	none (no result: UBC13 polyUb, beta cell repl, PREPL inhibitor, FID counter)
CN(C)CCNc1ccc(-c2nn(C)c(=O)c3ccccc23)cc1[N+](=O)[O-]	none (no result: RAD54 branch)
CCOC(=O)c1c(S(=O)(=O)NCCc2ccc(OC)c(OC)c2)c(C)n(C)c1C	none
CCN1CCN(c2ccc(NC(=O)c3ccc(Br)o3)cc2)CC1	none (no result: PREPL inhibitor)
CCc1nc(N2[C@@H](C#N)[C@@H](c3ccccc3-c3ccc(F)cc3)[C@@H]2CO)sc1C	none (no result: UBC13 polyUb, beta cell repl, RAD54 branch, PREPL inhibitor, FID counter)

Bioassay records as filed in PubChem.
